TSG101-PTAP inh: TSG101-PTAP interaction inhibition, HIV-1 budding; Q99816; Fluorescence polarization, FITC-PTAP peptide/Tsg101, 20 min; Potency, µM (series often up to 115 µM), actives largely listed as inhibitors; 44,000 tested, under 10 active
Target sequence (Q99816 whole entry, looked up): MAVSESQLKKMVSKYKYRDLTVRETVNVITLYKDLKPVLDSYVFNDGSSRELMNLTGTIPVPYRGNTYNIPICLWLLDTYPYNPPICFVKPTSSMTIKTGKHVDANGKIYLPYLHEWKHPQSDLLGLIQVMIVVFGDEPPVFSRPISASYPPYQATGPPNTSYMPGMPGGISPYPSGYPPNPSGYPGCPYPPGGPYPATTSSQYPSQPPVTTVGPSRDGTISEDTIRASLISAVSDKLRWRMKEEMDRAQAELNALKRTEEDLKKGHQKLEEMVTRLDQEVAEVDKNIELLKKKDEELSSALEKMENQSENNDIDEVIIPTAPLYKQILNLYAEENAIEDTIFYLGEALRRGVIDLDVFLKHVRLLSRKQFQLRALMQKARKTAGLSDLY
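FITC-labeled PTAP peptide (50 nM final) binding to Tsg101 binding domain (10 uM final) read by fluorescence polarization after 20 min at r.t. in HEPES pH 7.5 buffer. Actives by CRC class, <25 µM.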
S16 viability: toxic to S16 Pmp22-F2sN Schwann cells; S16 Pmp22-F2sN Schwann cells viability, CellTiter-Glo, 24 h; Potency, µM (highest dose often 57.5 µM), usual class: cytotoxic; actives 0.48% (n = 43,000); note: nearly all actives have a fitted effect of over 65% in size
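Luminescence from CellTiter-Glo, read by CCD camera after a 15 min room-temperature incubation, served as the viability signal. Reporter Schwann cells (S16 Pmp22-F2sN) had been treated with pin-transferred compounds for 24 h at 37C.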
PMP22 txn: modulates PMP22 transcription in S16 Schwann cells; Potency, µM (top dose mostly 57.5 µM), hits mostly inhibitors; actives 2% (n = 43,000); S16 Pmp22-F2sN Schwann cells (luciferase reporters placed in the Pmp22 gene), FLuc/NLuc coincidence luminescence, 24 h; AID 1508649; active = clear falling dose curves in both reporters; inconclusive = both reporters move, but less clearly or upward; inactive = either reporter flat; the % is the NLuc reporter signal
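S16(c9) Schwann cells with FLuc/NLuc coincidence reporter in the Pmp22 3' UTR; compounds pin-transferred, 24 h at 37C. Dual-luciferase read: FLuc first, then NLuc after Stop&Glo, each 10 min at room temperature.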
pS6 MEF inh: inhibitors of mTORC1 signaling in Tsc2-/- p53-/- MEF cells; AID 493208; Potency, µM (doses to about 38.3 µM), usual class: inhibitors; Tsc2-/- p53-/- MEF, phospho-rpS6 immunofluorescence/PI, 24 h; actives 0.78% (n = 44,000); note: nearly all actives have a fitted effect of over 50% in size
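Compounds act on Tsc2-/-, p53-/- fibroblasts carrying an empty vector for 24 h before fixation and dual staining for phospho-S6 and DNA (propidium iodide). Values are percentages of cells above a rapamycin-defined pS6/PI threshold.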
GALK inh: GALK (human) enzyme inhibition; 44,000 tested, under 10 active; recombinant GALK, Kinase-Glo ATP luminescence, 1 h; P51570; Potency, µM (series often up to 57.5 µM), most hits filed as inhibitors
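Reactions with and without enzyme served as controls. GALK at 5 nM phosphorylates 100 uM galactose using 35 uM ATP (HEPES pH 8.0, Mg2+) for 1 h at RT, with luminescence read 10 min after adding Kinase-Glo Plus.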
NLuc saturating: inhibits NanoLuc at saturating substrate, PMP22 counter-screen | shares compounds with PMP22 txn | Secreted NLuc enzyme (filtered S16 cell medium), Nano-Glo luminescence | Potency, µM (highest dose often 57.5 µM), actives largely listed as inhibitors | actives 4% (n = 690) | AID 1508638
NLuc Km counter: NanoLuc inhibition at Km substrate, PMP22 artifact check; secreted NLuc enzyme, coelenterazine luminescence, Km conditions; Potency, µM (titrated, usually from 57.5 µM), hits mostly inhibitors; actives 5% (n = 690); shares compounds with PMP22 txn
FLuc ctr PMP22: inhibits firefly luciferase, PMP22 counter-screen; Potency, µM (doses to about 57.5 µM), actives largely listed as inhibitors; purified P. pyralis FLuc, luminescence, 10 min; 690 tested, under 10 active; shares compounds with PMP22 txn
S16 F2sN tox cnf: S16 Schwann cell cytotoxicity, confirmatory; S16 Schwann cells viability, CellTiter-Glo ATP luminescence, 24 h; shares compounds with PMP22 txn; AID 1508641; actives 7% (n = 690); Potency, µM (series often up to 57.5 µM), hits mostly cytotoxic
PMP22 txn conf: confirmation of modulators of PMP22 gene transcription in S16 cells | shares compounds with PMP22 txn | S16 Schwann cells Pmp22-F2sN, dual luciferase, 24 h | Potency, µM (series often up to 57.5 µM), usual class: inhibitors | actives 22% (n = 690) | AID 1508646; active = clear falling dose curves in both reporters; inconclusive = both reporters move, but less clearly or upward; inactive = either reporter flat; the % is the FLuc reporter signal
PMP22 HiBiT cnf: rat PMP22 protein level modulation, confirmatory; shares compounds with PMP22 txn; S16 Schwann cells Pmp22-HiBiT, luminescence, 48 h; Potency, µM (series often up to 27.9 µM), hits mostly inhibitors; 95 tested, under 10 active; AID 1508647
Target sequence (P25094 whole entry, looked up): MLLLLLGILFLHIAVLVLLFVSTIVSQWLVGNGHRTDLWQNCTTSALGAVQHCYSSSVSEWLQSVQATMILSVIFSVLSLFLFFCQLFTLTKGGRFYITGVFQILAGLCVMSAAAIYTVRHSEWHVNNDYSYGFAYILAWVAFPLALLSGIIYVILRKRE
Large screens that a line does not name were inactive (follow-up assays come after a bar, where shown). In the library only some 2.8% were active in any assay of this set; here they are far more common. Unless noted, calls come from the whole dose curve; as a rule, active = well fitted curve in the direction sought with a large enough effect; inconclusive = small, poorly fitted or top-dose-only effect, or another doubt; inactive = no such curve, though single readings can be large; an effect the other way counts as inactive or inconclusive.

CCN(CC)C(=O)c1sc2c(c1C)c(=O)n(-c1ccccc1)c(=O)n2Cc1cc(=O)n2ccccc2n1	PMP22 txn 12µM | NLuc saturating inactive | NLuc Km counter inactive | FLuc ctr PMP22 inactive | S16 F2sN tox cnf inactive | PMP22 txn conf inactive
CCN(CC)S(=O)(=O)c1ccc2c(c1)N(CC(=O)Nc1c(C)cccc1C)C(=O)C1CCCN21 (configuration not stated)	none
COc1ccc(N2CCN(S(=O)(=O)c3ccc(-c4cnc(C5CC5)o4)cc3)CC2)cc1	none
COC(=O)c1cc2occc2n1Cc1cccc(C)c1	PMP22 txn inconclusive | NLuc saturating inactive | NLuc Km counter inconclusive | FLuc ctr PMP22 inactive | S16 F2sN tox cnf inactive | PMP22 txn conf inactive
Cc1cc(C)cc(NC(=O)c2ccc3oc(=O)c(S(=O)(=O)c4ccc(F)cc4)cc3c2)c1	PMP22 txn 11µM | NLuc saturating inactive | NLuc Km counter inactive | FLuc ctr PMP22 inactive | S16 F2sN tox cnf inactive | PMP22 txn conf inactive
CC(=O)c1ccc(NC(=O)COc2ccccc2-c2nc(C)no2)cc1	none
CCc1ccc(NC(=O)Cn2c(=O)n(-c3ccc(OC)cc3)c(=O)c3ccc(C(=O)NCc4ccc(C)cc4)cc32)cc1	PMP22 txn 13µM, pS6 MEF inh inconclusive | NLuc saturating inactive | NLuc Km counter inactive | FLuc ctr PMP22 inactive | S16 F2sN tox cnf inconclusive | PMP22 txn conf 12µM | PMP22 HiBiT cnf inconclusive
CCOC(=O)c1ccc(NC(=O)CSc2c(C(C)C)cnc3c2c(=O)n(C)c(=O)n3C)cc1	none
CCCSc1oc(-c2cccs2)nc1S(=O)(=O)c1ccc(C)cc1	none
O=C(Nc1ccc(Cl)cc1)c1cnn2c1NC(c1ccccc1)=CC2c1ccccc1 (configuration not stated)	S16 viability inconclusive, PMP22 txn 14µM | NLuc saturating inconclusive | NLuc Km counter inconclusive | FLuc ctr PMP22 inactive | S16 F2sN tox cnf inactive | PMP22 txn conf inconclusive
CSc1ccc(/C=C/c2nc3ccccc3n2S(=O)(=O)c2cccc(Cl)c2)cc1	S16 viability inconclusive, PMP22 txn inconclusive
CCOC(=O)N1CCN(Cc2nc3cc(NC(=O)c4ccc([N+](=O)[O-])cc4)ccc3n2C(C)C)CC1	PMP22 txn 14µM, pS6 MEF inh inconclusive | NLuc saturating inconclusive | NLuc Km counter 19µM | FLuc ctr PMP22 inactive | S16 F2sN tox cnf inconclusive | PMP22 txn conf inconclusive
Cc1ccccc1CC1C(=O)Nc2ccc(Br)cc21 (configuration not stated)	S16 viability inconclusive
CC(=O)c1cccc(Nc2nc(-c3ccccc3Cl)nc3ccccc23)c1	PMP22 txn 11µM | NLuc saturating 5.4µM | NLuc Km counter 0.86µM | FLuc ctr PMP22 inactive | S16 F2sN tox cnf inactive | PMP22 txn conf inactive
CCNc1nc(NC(C)(C)C)nc(Oc2ccc(=O)n(-c3ccccc3)n2)n1	PMP22 txn inconclusive | NLuc saturating inactive | NLuc Km counter inactive | FLuc ctr PMP22 inactive | S16 F2sN tox cnf inactive | PMP22 txn conf inactive
CCc1ccc(C(=O)c2cn(CC(=O)Nc3ccc4c(c3)OCO4)c3ccc(CC)cc3c2=O)cc1	PMP22 txn 13µM | NLuc saturating inactive | NLuc Km counter inactive | FLuc ctr PMP22 inactive | S16 F2sN tox cnf inconclusive | PMP22 txn conf 12µM | PMP22 HiBiT cnf inconclusive
CCc1ccc(S(=O)(=O)c2cn(Cc3ccc(OC)cc3)c3cc(OC)c(OC)cc3c2=O)cc1	none
CCOc1ccccc1NC(=O)C1CCN(S(=O)(=O)c2c(C)noc2/C=C/c2ccco2)CC1	PMP22 txn 9.5µM | NLuc saturating inconclusive | NLuc Km counter inactive | FLuc ctr PMP22 inactive | S16 F2sN tox cnf inactive | PMP22 txn conf inactive
Cc1cc(N2CCN(C)CC2)nc2ccc(NC(=O)Nc3ccccc3)cc12	S16 viability inconclusive, PMP22 txn inconclusive, pS6 MEF inh inconclusive
O=C(CCCN1C(=O)C(c2ccccc2)Oc2cccnc21)Nc1ccccc1C(F)(F)F (configuration not stated)	PMP22 txn inconclusive
COc1ccc(OC)c(NC(=O)CSc2c3c(nc4ccccc24)CCCC3)c1	S16 viability inconclusive, PMP22 txn 9.5µM, pS6 MEF inh inconclusive | NLuc saturating inconclusive | NLuc Km counter inconclusive | FLuc ctr PMP22 inactive | S16 F2sN tox cnf inconclusive | PMP22 txn conf 12µM | PMP22 HiBiT cnf inconclusive
Cc1ccc(Cl)cc1Nc1nn2c(=O)c3ccc(C(=O)NCc4cccs4)cc3nc2s1	S16 viability 25µM, PMP22 txn 8.4µM | NLuc saturating inactive | NLuc Km counter inactive | FLuc ctr PMP22 inactive | S16 F2sN tox cnf 27µM | PMP22 txn conf inconclusive
CC(=O)Nc1ccc(S(=O)(=O)NCCc2cn3ccsc3n2)cc1	none
CC(C)OCCCNC(=O)c1ccc(Cn2c(=O)c3cccn3c3cccnc32)cc1	none
COc1cc2oc(=O)c(CC(=O)NCc3ccc(OC)c(OC)c3)c(C)c2cc1Cl	none (no result: S16 viability, PMP22 txn)
Cc1ccc(Nc2c3c(nc4ccccc24)CCC3)cc1F	PMP22 txn 16µM | NLuc saturating inactive | NLuc Km counter inconclusive | FLuc ctr PMP22 inactive | S16 F2sN tox cnf inactive | PMP22 txn conf inconclusive
COc1ccc(S(=O)(=O)N2CCCCC2)cc1C(=O)Nc1cccc(C(F)(F)F)c1	none
COc1ccccc1NC(=O)CSc1nc2nccnc2c(=O)n1CCc1c[nH]c2ccccc12	PMP22 txn 13µM | NLuc saturating inconclusive | NLuc Km counter inconclusive | FLuc ctr PMP22 inactive | S16 F2sN tox cnf inactive | PMP22 txn conf inconclusive
COc1ccccc1CNC(=O)C1CCCN(c2nnc(-n3c(C)ccc3C)s2)C1 (configuration not stated)	PMP22 txn inconclusive | NLuc saturating inactive | NLuc Km counter inactive | FLuc ctr PMP22 inactive | S16 F2sN tox cnf inactive | PMP22 txn conf inactive

Screens as filed in PubChem BioAssay.
